# Laboratory results reported in article PMC12820563, “FoxP3 forms a head-to-head dimer in vivo and stabilizes its multimerization on adjacent microsatellites”.
# Over roughly 16,000 sequences, “rpm ratio (pull-down/input)” has its median near 0.94; the highest 2% begin near 1.7. What follows is part of a selection rich in the highest values, with near analogues and random picks from the rest.
# Target: T1, MBP-FoxP1dN (Mus musculus, UniProt P58462 326-579)
# T1 sequence: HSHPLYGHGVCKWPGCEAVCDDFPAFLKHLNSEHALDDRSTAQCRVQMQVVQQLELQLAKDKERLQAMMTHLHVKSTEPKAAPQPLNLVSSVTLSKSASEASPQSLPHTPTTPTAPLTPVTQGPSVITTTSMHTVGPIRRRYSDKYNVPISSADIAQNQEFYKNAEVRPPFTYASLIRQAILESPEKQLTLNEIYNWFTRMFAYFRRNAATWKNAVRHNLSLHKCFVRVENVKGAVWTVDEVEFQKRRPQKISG
# Test: PD-seq (MBP pull-down with sequencing); 20 mM Tris-HCl pH 7.5, 100 mM NaCl, 1.5 mM MgCl2, 0.4 uM protein, 0.1 uM dsDNA library, 30 min, room temperature, amylose pull-down; high values mean tight binding
# Conditions: protein: recombinant; tags: His6-MBP; chain copies: 2; dsDNA, one strand shown
# Method in brief: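 Mouse FoxP3 or FoxP1 fragment lacking the N-terminus, His6-MBP-tagged and expressed in E. coli, was incubated at 0.4 µM with 0.1 µM Klenow-filled degenerate double-stranded DNA library for 30 min at room temperature in Tris pH 7.5 buffer with NaCl and MgCl2. Complexes captured on amylose resin were washed three times and their DNA sequenced on Illumina. Binding is reads-per-million enrichment of pull-down over input, replicates pooled.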
row,Sequence,binding signal
1,GATGATTGTTCTCCCAGCTGATGAATTTCTTGGGTCGAGTAAACAAATTTTCCTAATCTTTCTGTTCAAGCGCCATCTAC,0.716 RPM ratio (pull-down/input)
2,GATGATTGTTCTCCCAGCTGATGAATTGTTTTACTCGAGTAAACAAATTTTCCTAATCTTTCTGTTCAAGCGCCATCTAC,1.42 RPM ratio (pull-down/input)
3,GATGATTGTTCTCCCAGCTGATGAATTTATTTTCTCGAGTAAACAAATTTTCCTAATCTTTCTGTTCAAGCGCCATCTAC,1.77 RPM ratio (pull-down/input)
4,GATGATTGTTCTCCCAGCTGATGAATTGAGGTCTTCGAGTAAACAAATTTTCCTAATCTTTCTGTTCAAGCGCCATCTAC,0.786 RPM ratio (pull-down/input)
5,GATGATTGTTCTCCCAGCTGATGAATTTCTTCTTTCGAGTAAACAAATTTTCCTAATCTTTCTGTTCAAGCGCCATCTAC,1.01 RPM ratio (pull-down/input)
6,GATGATTGTTCTCCCAGCTGATGAATTTCTAATCTCGAGTAAACAAATTTTCCTAATCTTTCTGTTCAAGCGCCATCTAC,0.82 RPM ratio (pull-down/input)
7,GATGATTGTTCTCCCAGCTGATGAATTTCTATAATCGAGTAAACAAATTTTCCTAATCTTTCTGTTCAAGCGCCATCTAC,1.1 RPM ratio (pull-down/input)
8,GATGATTGTTCTCCCAGCTGATGAATTCAGCACATCGAGTAAACAAATTTTCCTAATCTTTCTGTTCAAGCGCCATCTAC,0.96 RPM ratio (pull-down/input)
9,GATGATTGTTCTCCCAGCTGATGAATTCCTGTTATCGAGTAAACAAATTTTCCTAATCTTTCTGTTCAAGCGCCATCTAC,1.65 RPM ratio (pull-down/input)
10,GATGATTGTTCTCCCAGCTGATGAATTAGTAGTATCGAGTAAACAAATTTTCCTAATCTTTCTGTTCAAGCGCCATCTAC,1.2 RPM ratio (pull-down/input)
11,GATGATTGTTCTCCCAGCTGATGAATTAAAACGATCGAGTAAACAAATTTTCCTAATCTTTCTGTTCAAGCGCCATCTAC,0.959 RPM ratio (pull-down/input)
12,GATGATTGTTCTCCCAGCTGATGAATTATGCCACTCGAGTAAACAAATTTTCCTAATCTTTCTGTTCAAGCGCCATCTAC,1.06 RPM ratio (pull-down/input)
13,GATGATTGTTCTCCCAGCTGATGAATTTGTTTTATCGAGTAAACAAATTTTCCTAATCTTTCTGTTCAAGCGCCATCTAC,1.78 RPM ratio (pull-down/input)
14,GATGATTGTTCTCCCAGCTGATGAATTTATATCATCGAGTAAACAAATTTTCCTAATCTTTCTGTTCAAGCGCCATCTAC,1.27 RPM ratio (pull-down/input)
15,GATGATTGTTCTCCCAGCTGATGAATTAGTATTGTCGAGTAAACAAATTTTCCTAATCTTTCTGTTCAAGCGCCATCTAC,2.55 RPM ratio (pull-down/input)
16,GATGATTGTTCTCCCAGCTGATGAATTGCCGTCGTCGAGTAAACAAATTTTCCTAATCTTTCTGTTCAAGCGCCATCTAC,0.968 RPM ratio (pull-down/input)
17,GATGATTGTTCTCCCAGCTGATGAATTTATGATTTCGAGTAAACAAATTTTCCTAATCTTTCTGTTCAAGCGCCATCTAC,1.37 RPM ratio (pull-down/input)
18,GATGATTGTTCTCCCAGCTGATGAATTCAGGTTCTCGAGTAAACAAATTTTCCTAATCTTTCTGTTCAAGCGCCATCTAC,0.857 RPM ratio (pull-down/input)
19,GATGATTGTTCTCCCAGCTGATGAATTATGATATTCGAGTAAACAAATTTTCCTAATCTTTCTGTTCAAGCGCCATCTAC,1.24 RPM ratio (pull-down/input)
20,GATGATTGTTCTCCCAGCTGATGAATTATTTACGTCGAGTAAACAAATTTTCCTAATCTTTCTGTTCAAGCGCCATCTAC,2.19 RPM ratio (pull-down/input)
21,GATGATTGTTCTCCCAGCTGATGAATTGCAAAAATCGAGTAAACAAATTTTCCTAATCTTTCTGTTCAAGCGCCATCTAC,1.55 RPM ratio (pull-down/input)
22,GATGATTGTTCTCCCAGCTGATGAATTGGGTGCTTCGAGTAAACAAATTTTCCTAATCTTTCTGTTCAAGCGCCATCTAC,0.861 RPM ratio (pull-down/input)

row,Sequence,binding signal
1,GATGATTGTTCTCCCAGCTGATGAATTTCTATGATCGAGTAAACAAATTTTCCTAATCTTTCTGTTCAAGCGCCATCTAC,0.89 RPM ratio (pull-down/input)
2,GATGATTGTTCTCCCAGCTGATGAATTAGTGTGTTCGAGTAAACAAATTTTCCTAATCTTTCTGTTCAAGCGCCATCTAC,1.35 RPM ratio (pull-down/input)
3,GATGATTGTTCTCCCAGCTGATGAATTACTTTGGTCGAGTAAACAAATTTTCCTAATCTTTCTGTTCAAGCGCCATCTAC,0.952 RPM ratio (pull-down/input)
4,GATGATTGTTCTCCCAGCTGATGAATTGTATACATCGAGTAAACAAATTTTCCTAATCTTTCTGTTCAAGCGCCATCTAC,2.35 RPM ratio (pull-down/input)
5,GATGATTGTTCTCCCAGCTGATGAATTGATTATATCGAGTAAACAAATTTTCCTAATCTTTCTGTTCAAGCGCCATCTAC,1.26 RPM ratio (pull-down/input)
6,GATGATTGTTCTCCCAGCTGATGAATTTGCTGTGTCGAGTAAACAAATTTTCCTAATCTTTCTGTTCAAGCGCCATCTAC,1.14 RPM ratio (pull-down/input)
7,GATGATTGTTCTCCCAGCTGATGAATTTCCGAAGTCGAGTAAACAAATTTTCCTAATCTTTCTGTTCAAGCGCCATCTAC,0.787 RPM ratio (pull-down/input)
8,GATGATTGTTCTCCCAGCTGATGAATTTTGTTGATCGAGTAAACAAATTTTCCTAATCTTTCTGTTCAAGCGCCATCTAC,2.8 RPM ratio (pull-down/input)
9,GATGATTGTTCTCCCAGCTGATGAATTTATTTTTTCGAGTAAACAAATTTTCCTAATCTTTCTGTTCAAGCGCCATCTAC,1.41 RPM ratio (pull-down/input)
10,GATGATTGTTCTCCCAGCTGATGAATTGTGTTCTTCGAGTAAACAAATTTTCCTAATCTTTCTGTTCAAGCGCCATCTAC,1.33 RPM ratio (pull-down/input)
11,GATGATTGTTCTCCCAGCTGATGAATTATCGGTATCGAGTAAACAAATTTTCCTAATCTTTCTGTTCAAGCGCCATCTAC,1.02 RPM ratio (pull-down/input)
12,GATGATTGTTCTCCCAGCTGATGAATTTTGTTGGTCGAGTAAACAAATTTTCCTAATCTTTCTGTTCAAGCGCCATCTAC,2.26 RPM ratio (pull-down/input)
13,GATGATTGTTCTCCCAGCTGATGAATTAGTTGCATCGAGTAAACAAATTTTCCTAATCTTTCTGTTCAAGCGCCATCTAC,1.65 RPM ratio (pull-down/input)
14,GATGATTGTTCTCCCAGCTGATGAATTGGAACGTTCGAGTAAACAAATTTTCCTAATCTTTCTGTTCAAGCGCCATCTAC,0.904 RPM ratio (pull-down/input)
15,GATGATTGTTCTCCCAGCTGATGAATTGACGCCATCGAGTAAACAAATTTTCCTAATCTTTCTGTTCAAGCGCCATCTAC,1.24 RPM ratio (pull-down/input)
16,GATGATTGTTCTCCCAGCTGATGAATTCGTGTTTTCGAGTAAACAAATTTTCCTAATCTTTCTGTTCAAGCGCCATCTAC,2.29 RPM ratio (pull-down/input)
17,GATGATTGTTCTCCCAGCTGATGAATTCTTTGTGTCGAGTAAACAAATTTTCCTAATCTTTCTGTTCAAGCGCCATCTAC,1.06 RPM ratio (pull-down/input)
18,GATGATTGTTCTCCCAGCTGATGAATTTTTATGTTCGAGTAAACAAATTTTCCTAATCTTTCTGTTCAAGCGCCATCTAC,1.37 RPM ratio (pull-down/input)
19,GATGATTGTTCTCCCAGCTGATGAATTTATTTCTTCGAGTAAACAAATTTTCCTAATCTTTCTGTTCAAGCGCCATCTAC,1.29 RPM ratio (pull-down/input)
20,GATGATTGTTCTCCCAGCTGATGAATTGTATATATCGAGTAAACAAATTTTCCTAATCTTTCTGTTCAAGCGCCATCTAC,1.6 RPM ratio (pull-down/input)
21,GATGATTGTTCTCCCAGCTGATGAATTTGACTTGTCGAGTAAACAAATTTTCCTAATCTTTCTGTTCAAGCGCCATCTAC,0.82 RPM ratio (pull-down/input)
22,GATGATTGTTCTCCCAGCTGATGAATTGAGTATATCGAGTAAACAAATTTTCCTAATCTTTCTGTTCAAGCGCCATCTAC,1.1 RPM ratio (pull-down/input)

row,Sequence,binding signal
1,GATGATTGTTCTCCCAGCTGATGAATTTATATTGTCGAGTAAACAAATTTTCCTAATCTTTCTGTTCAAGCGCCATCTAC,2.36 RPM ratio (pull-down/input)
2,GATGATTGTTCTCCCAGCTGATGAATTCTGTTTCTCGAGTAAACAAATTTTCCTAATCTTTCTGTTCAAGCGCCATCTAC,1.14 RPM ratio (pull-down/input)
3,GATGATTGTTCTCCCAGCTGATGAATTGTTATTCTCGAGTAAACAAATTTTCCTAATCTTTCTGTTCAAGCGCCATCTAC,2.03 RPM ratio (pull-down/input)
4,GATGATTGTTCTCCCAGCTGATGAATTCTTTCAATCGAGTAAACAAATTTTCCTAATCTTTCTGTTCAAGCGCCATCTAC,0.972 RPM ratio (pull-down/input)
5,GATGATTGTTCTCCCAGCTGATGAATTTATTATATCGAGTAAACAAATTTTCCTAATCTTTCTGTTCAAGCGCCATCTAC,1.22 RPM ratio (pull-down/input)
6,GATGATTGTTCTCCCAGCTGATGAATTACCATTGTCGAGTAAACAAATTTTCCTAATCTTTCTGTTCAAGCGCCATCTAC,1.04 RPM ratio (pull-down/input)
7,GATGATTGTTCTCCCAGCTGATGAATTATTTTAGTCGAGTAAACAAATTTTCCTAATCTTTCTGTTCAAGCGCCATCTAC,1.21 RPM ratio (pull-down/input)
8,GATGATTGTTCTCCCAGCTGATGAATTTATTCTTTCGAGTAAACAAATTTTCCTAATCTTTCTGTTCAAGCGCCATCTAC,1.34 RPM ratio (pull-down/input)
9,GATGATTGTTCTCCCAGCTGATGAATTCGTTTATTCGAGTAAACAAATTTTCCTAATCTTTCTGTTCAAGCGCCATCTAC,1.25 RPM ratio (pull-down/input)
10,GATGATTGTTCTCCCAGCTGATGAATTATGTAATTCGAGTAAACAAATTTTCCTAATCTTTCTGTTCAAGCGCCATCTAC,1.31 RPM ratio (pull-down/input)
11,GATGATTGTTCTCCCAGCTGATGAATTGTTTTGATCGAGTAAACAAATTTTCCTAATCTTTCTGTTCAAGCGCCATCTAC,2.01 RPM ratio (pull-down/input)
12,GATGATTGTTCTCCCAGCTGATGAATTTTTTGATTCGAGTAAACAAATTTTCCTAATCTTTCTGTTCAAGCGCCATCTAC,1.02 RPM ratio (pull-down/input)
13,GATGATTGTTCTCCCAGCTGATGAATTAGCTTACTCGAGTAAACAAATTTTCCTAATCTTTCTGTTCAAGCGCCATCTAC,0.938 RPM ratio (pull-down/input)
14,GATGATTGTTCTCCCAGCTGATGAATTATAAATATCGAGTAAACAAATTTTCCTAATCTTTCTGTTCAAGCGCCATCTAC,2.01 RPM ratio (pull-down/input)
15,GATGATTGTTCTCCCAGCTGATGAATTCGCAAATTCGAGTAAACAAATTTTCCTAATCTTTCTGTTCAAGCGCCATCTAC,0.933 RPM ratio (pull-down/input)
16,GATGATTGTTCTCCCAGCTGATGAATTTTGAGAATCGAGTAAACAAATTTTCCTAATCTTTCTGTTCAAGCGCCATCTAC,0.914 RPM ratio (pull-down/input)
17,GATGATTGTTCTCCCAGCTGATGAATTGTAATACTCGAGTAAACAAATTTTCCTAATCTTTCTGTTCAAGCGCCATCTAC,1.04 RPM ratio (pull-down/input)
18,GATGATTGTTCTCCCAGCTGATGAATTCTGTTTGTCGAGTAAACAAATTTTCCTAATCTTTCTGTTCAAGCGCCATCTAC,2.36 RPM ratio (pull-down/input)
19,GATGATTGTTCTCCCAGCTGATGAATTAATTATTTCGAGTAAACAAATTTTCCTAATCTTTCTGTTCAAGCGCCATCTAC,1.12 RPM ratio (pull-down/input)
20,GATGATTGTTCTCCCAGCTGATGAATTGTCGTTGTCGAGTAAACAAATTTTCCTAATCTTTCTGTTCAAGCGCCATCTAC,1.38 RPM ratio (pull-down/input)
